According to the supplement of paper PMC6555819:

Key:
Assay in all cases: PBM binding z-score (relative to random genomic background probes); higher = stronger binding; sequences stand for … in GC…GCGATTGACAGCGTAGAATGAAGG
[1] = tested on: PPARg:RXRa IVT, anti-PPARg (NR concentration 270 nM, RXRa partner concentration 90 nM)
In short: (§1)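 Ligand-free nuclear receptor dimers were applied to custom Agilent 4×180K protein-binding microarrays whose double-stranded probes carried direct-repeat seeds, single-nucleotide variants, half-site ablations and random human genomic background sequences in 34-nt variable regions. Incubation lasted 1 h. Binding z-scores were computed against the random background probes from regression-normalized fluorescence.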

[2] = tested on: PPARg DBDmut:RXRa IVT, anti-PPARg (DBD mutation: PPARg1 K132A/R137A, NR concentration 270 nM, RXRa partner concentration 90 nM)
In short: as §1

[3] = tested on: PPARg DBDmut IVT, anti-PPARg (DBD mutation: PPARg1 K132A/R137A, NR concentration 270 nM)
In short: as §1

[4] = tested on: PPARg homodimer (NR concentration 180 nM)
In short: as §1

[5] = tested on: PXR:RXRa (NR concentration 270 nM, RXRa partner concentration 90 nM)
In short: as §1

[6] = tested on: PXR homodimer (NR concentration 270 nM)
In short: as §1

[7] = tested on: RARa:RXR (NR concentration 270 nM, RXRa partner concentration 90 nM)
In short: as §1

[8] = tested on: RARa homodimer (NR concentration 270 nM)
In short: as §1

[9] = tested on: RARb:RXRa (NR concentration 270 nM, RXRa partner concentration 90 nM)
In short: as §1

[10] = tested on: RARb homodimer (NR concentration 270 nM)
In short: as §1

Sequence | PBM binding z-score [1] | PBM binding z-score [2] | PBM binding z-score [3] | PBM binding z-score [4] | PBM binding z-score [5] | PBM binding z-score [6] | PBM binding z-score [7] | PBM binding z-score [8] | PBM binding z-score [9] | PBM binding z-score [10]
ACTTACGGGTCTACGAGGTTATAGCACGCGTATA | 0.458 | 0.196 | 0.723 | 0.507 | 1.03 | 0.544 | 1.28 | 0.676 | 0.688 | 0.753
CGAACGAGGTCATGAGTTGATAGCAAATGCCGAT | 6.46 | 1.73 | 1.44 | 2.84 | 5.17 | 0.602 | 5.48 | 0.273 | 5.23 | 3.94
CCTAGCAGGCCAATCTAGGTCACTCAAGGCTTGA | 5.19 | -0.0838 | -0.865 | 0.707 | 1.51 | -0.261 | 1.37 | -0.161 | 2.02 | 2.68
CCTTACGGGTCACTCCAGGTTATATCATCGGAGT | 3.56 | 0.671 | -0.354 | 1.62 | 5.16 | 0.444 | 3.62 | 0.321 | 3.69 | 3.31
CCAGACAGGTGAGAAGGTAACTCAGCCTCGATTA | 0.964 | -0.28 | -0.249 | 1.03 | 0.228 | 0.138 | 0.486 | 0.698 | 0.666 | 0.841
CAAACTAGGTCACTAAAGGTCAAAGTCGAATGAC | 8.98 | 4.79 | 2.9 | 5.36 | 6.84 | 2.87 | 7.45 | 3.41 | 5.53 | 5.66
CGTCCAAGGTCAAAGGTCAATGAAGAGATGACGG | 6.01 | 0.925 | 0.0116 | 3.92 | 7.05 | 1.95 | 8.9 | 1.95 | 6.08 | 5.56
TCTAGTTGGTCACGGAGGTCACAAACGACGGGTA | 3.96 | 0.857 | 0.878 | 2.5 | 4.3 | 1.25 | 4.32 | 1.68 | 3.66 | 4.21
GCTGCTAGGTCAACTGATGGTCATCTAAAGCTCG | 4.36 | 0.236 | 0.14 | 2.42 | 2.17 | -0.491 | 3.74 | 0.102 | 4.32 | 3.66
GATATAGGGTCAGCTAGAGGCCAGAGTATGGAAA | 3.12 | 0.476 | 0.427 | 1.99 | 3.23 | 0.376 | 4.57 | 0.593 | 4.34 | 3.75
CCTGCTAGGTCATGGTCAGCGAATCTACAGTATG | 3.76 | -0.0271 | -0.639 | 2 | 1.18 | -0.875 | 2.26 | -0.334 | 4.09 | 3.29
CCTACTGGGCCATTCAGAGGTCAATGATCATATG | 4.62 | 0.0847 | -0.339 | 1.92 | 3.89 | 0.827 | 3.93 | 0.374 | 3.42 | 4.28
TCTGCTAGGTCAACGTTGGTCAGCTAATCTGCTA | 4.38 | -0.219 | 0.673 | 0.191 | 1.56 | -0.62 | 2.22 | -1.27 | 4.03 | 3.31
GATACAGGGTCGGCTAGAGGCCAGAGTATGGAAA | -0.134 | -0.784 | -0.716 | 0.88 | 0.712 | -0.222 | 1.39 | -0.471 | 1.56 | 1.32
CGTCAAACTTCAACTAAGGTAACGTAAAGCACGC | 0.514 | 0.469 | 0.79 | 0.684 | 0.396 | 0.0401 | 0.922 | 1.05 | 0.391 | 0.665
TAGCCTAGGTCATGCGGGCCAATATAGTGTCGGC | 2.94 | -0.152 | -0.18 | 0.69 | 1.64 | -0.334 | 2.13 | -0.396 | 3.67 | 3.15
AGAATGAGGTTACTAAAGATCAGGGAAACGCTTG | 2.84 | 0.939 | 0.661 | 0.271 | 0.942 | 0.152 | 1.21 | 0.392 | 1.51 | 0.777
TATAAAGGGTCAAAGGCCAGAGTACGAATGTCGA | 4.93 | 2.86 | 2.33 | 3.29 | 4.36 | 0.699 | 5.99 | 1.64 | 5.27 | 4.32
GATACAGGGTCAGCTACAGGCCAGAGTATGGAAA | 2.25 | 0.112 | -0.146 | 1.47 | 2.17 | -0.273 | 3.3 | 0.244 | 4.02 | 2.99
ATCGAAAGGTCGAAGGTGAGCATACCCACCCGAA | 2.39 | 0.377 | 0.499 | 1.46 | 3.16 | 0.092 | 4.44 | 0.708 | 3.86 | 3.01
CGTCCAAGGTCATTGGAGGTCAGTGAAGACAGAT | 4.79 | 0.319 | -0.697 | 5.59 | 7.17 | 8.63 | 6.25 | 2.43 | 5.56 | 5.54
ACTTACGGCTCAACGAGGTTATAGCACGCGTATA | 0.0544 | 0.327 | 0.825 | 0.463 | 0.645 | 0.358 | 0.812 | -0.139 | 0.165 | 0.526
CGTCCAAGGTTAAGGTCAGTGAAAGAGACTCGAA | 2.04 | -0.847 | -0.494 | 3.1 | 2.73 | 1.01 | 3.56 | 0.781 | 4.16 | 3.58
CCTTACGGGTTACTCCAGGTTATAGCATCGGAGT | 0.994 | 0.298 | -0.838 | 0.398 | 2.52 | 0.558 | 1.68 | 0.599 | 1.02 | 0.561
ATATGTAGGATAGCTGGGGTCATTCAGACTAGGC | 2.82 | 0.891 | 1.52 | 5.47 | 5.76 | 2.24 | 5.49 | 1.21 | 2.54 | 3.16

Sequence | PBM binding z-score [1] | PBM binding z-score [2] | PBM binding z-score [3] | PBM binding z-score [4] | PBM binding z-score [5] | PBM binding z-score [6] | PBM binding z-score [7] | PBM binding z-score [8] | PBM binding z-score [9] | PBM binding z-score [10]
TTGCCTAGGTCATTGGGCCAGTATAGTACGCATC | 3.83 | 0.969 | -0.224 | 0.621 | 1.67 | -0.193 | 2.13 | -0.65 | 3.79 | 2.92
CGTCCAAGGTCATATGAGGTCAGTGAAGACAGAT | 3.84 | 0.668 | 0.114 | 4.65 | 7.23 | 9.26 | 6.07 | 2.7 | 5.34 | 5.47
ACTCGGATGACAAAGGTCAGAGCTACGCCAGTGA | 2.58 | 0.403 | 0.346 | 3.31 | 3.68 | 0.135 | 4.51 | 1.18 | 4.12 | 3.9
CCTAGTTGTTCAGGAGGTCACACACCGGATATGA | 2.97 | 1.15 | 0.86 | 3.91 | 4.18 | 2.15 | 4.4 | 2.25 | 3.62 | 4.15
GGAACGAGGGCAAAGTTCATAGCATCTGTCGACG | 6.1 | 0.354 | -0.0901 | 3.42 | 5.81 | 4.46 | 6.65 | 0.559 | 4.01 | 3.75
AGAATGAGGTTACCAAAGTTCAGGGAAACGCTTG | 4.09 | 0.616 | 0.161 | 1.31 | 6.02 | 3.03 | 3.93 | 0.38 | 3.81 | 3.93
CGCACTAGGTCATCCAGGACAGTGAATACATTGA | 8.07 | 2.66 | 1.65 | 1.92 | 1.97 | 0.888 | 2.65 | 0.479 | 3.88 | 3.11
CGAACGAGGTCATTGACAGGACAGTGAATAGTAA | 5.72 | 2.22 | 0.785 | 3.3 | 5.28 | 3.11 | 5.46 | 0.884 | 4.82 | 3.73
AGTCAAAGTTCAGGACGACGTAACGTAAAGCACG | 1.54 | 0.437 | -0.388 | 1.53 | 2.18 | 0.785 | 1.86 | 0.264 | 3.92 | 2.77
TCTCGGAGGACACCAAAGGTCAGAGCTCGACATC | 1.71 | -0.171 | -0.615 | 3.42 | 4.41 | 0.454 | 4.86 | 1.44 | 4.21 | 4.64
CAAACTAGGTCACAGTGGTCAAAGTCCGTGCGTA | 9.05 | 2.06 | 1.68 | 2.21 | 2.03 | -0.0834 | 2.51 | 0.000573 | 4.08 | 3.62
CGTCCGAGGTCAAGGTCAGTGAAAGAGACTCGAA | 5.07 | 0.688 | -0.148 | 4.23 | 5.51 | 1.87 | 6.15 | 1.57 | 5.71 | 5.16
ATATGTAGGTTAGCTGGGGTCCTTCAGACTAGGC | 5.77 | 1.74 | 2.65 | 1.13 | 1.33 | 0.206 | 2.3 | 0.538 | 0.851 | 0.736
AGAATGAGGTCATACGTAGATCAGGGAAGAAAGT | 6.69 | 1.6 | 2.79 | 2.06 | 4.89 | 1.94 | 5.04 | 1.17 | 4.84 | 3.6
CCTAGTTGGTCAAGGTCACATACGCTATAGGTAC | 3.3 | 1.13 | 1 | 3.03 | 4.1 | 2.39 | 4.46 | 2.55 | 3.95 | 4.15
AATACAGGGTCACGAGGCCAGAGTAGGTACGAAT | 5.74 | 2.21 | 2.16 | 3.03 | 4.43 | 0.257 | 5.27 | 1.39 | 5.07 | 4.14
AATACAGGGTAACTAGGCCAGAGTAGGTACGAAT | 4.67 | 1.24 | 0.826 | 0.854 | -0.078 | 0.0219 | -0.00374 | 0.0183 | 0.804 | 0.549
GATACAGGGTCAAGGTCAGAGTACGCGTATTGAT | 5.18 | 1.47 | 0.678 | 2.96 | 5.08 | 1.84 | 5.53 | 2.12 | 5.11 | 5.14
ACGCGGAGGACAAAGGTCAGAGCTACGCCAGTGA | 3.08 | -0.183 | -0.911 | 2.67 | 3.88 | 0.273 | 5.05 | 0.759 | 4.48 | 4.11
ATATGTAGGTTACATCCGGGTCATCCAGGCTATG | 7.51 | 3.31 | 2.5 | 2.45 | 3.45 | 1.14 | 3.67 | 0.961 | 2.3 | 3.26
AGTCAAAGTTGAGGACGAGGTAACGTAAAGCACG | 0.639 | 0.307 | -0.0552 | 0.137 | 0.261 | -0.0592 | 0.951 | 0.0325 | 1.46 | 1.01
CCTGCGAGGTCATGGTCAGCTAATCTACAGTATG | 4.21 | 2.09 | 1.64 | 4.94 | 5.39 | 1.06 | 5.88 | 1.08 | 5.01 | 4.02
CGTCCGAGGTCATAGGAGGTCAGTGAAGACAGAT | 4.71 | 1.87 | 0.417 | 5.49 | 7.21 | 6.7 | 6.7 | 2.36 | 5.36 | 5.04
CCTTACGGGTCACTCCAGGTCATAGCATCGGAGT | 4.39 | -0.278 | -0.144 | 2.14 | 6.17 | 1.15 | 4.49 | 0.835 | 4.25 | 4.42
